Test results as given in PubChem BioAssay (Tox21).
Results filed as inconclusive are left out. Active and inactive are the calls of the source. The call rests on the fitted dose curve; in most records, active means well fitted curve in the direction sought with a large enough effect in the repeat runs; inconclusive means weak or mixed curves; inactive means no such curve, though single readings can be large; an effect the other way counts as inactive or inconclusive.

What was measured:
[1] = qHTS RealTime-Glo MT Cell Viability Assay in HEK293 cells - 32 hour (AID 1224868); conditions: RealTime-Glo luminescence; series mostly up to 76.8 µM; further: top concentration of the series differs between compounds; nearly all actives have a fitted effect of over 50% in size
Method in brief: (§1)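 Tox21 10K qHTS, HEK293, 600 cells/well, RealTime-Glo reagent co-dispensed with cells; 5 h preincubation, compound by pintool, 37 C, luminescence at 0–40 h.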

[2] = A CellTox Green Cytotoxicity Assay to monitor cytotoxicity in HEK293 cells - 0 hour (AID 1224869); conditions: CellTox Green fluorescence; series mostly up to 76.8 µM; further: nearly all actives have a fitted effect of over 50% in size
Method in brief: (§2)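 Homogeneous no-lysis format: HEK293 cell suspension mixed with CellTox Green reagent, seeded, incubated 5 h at 37 C/5% CO2, then dosed by pintool with compound in DMSO.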

[3] = qHTS RealTime-Glo MT Cell Viability Assay in HepG2 cells - 40 hour (AID 1224870); conditions: RealTime-Glo luminescence; series mostly up to 76.8 µM; further: nearly all actives have a fitted effect of over 50% in size
Method in brief: (§3)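 HepG2 cells (600/well) mixed with RealTime-Glo MT reagent, settled 5 h at 37 C/5% CO2 before compound addition. Nonlytic NanoLuc luminescence from viable-cell prosubstrate reduction read repeatedly during 40 h treatment at 37 C.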

[4] = A CellTox Green Cytotoxicity Assay to monitor cytotoxicity in HEK293 cells - 40 hour (AID 1224871); conditions: CellTox Green fluorescence; series mostly up to 76.8 µM; further: nearly all actives have a fitted effect of over 45% in size
Method in brief: as §2

[5] = qHTS RealTime-Glo MT Cell Viability Assay in HepG2 cells - 8 hour (AID 1224873); conditions: RealTime-Glo luminescence; series mostly up to 76.8 µM; further: nearly all actives have a fitted effect of over 55% in size
Method in brief: as §3

[6] = A CellTox Green Cytotoxicity Assay to monitor cytotoxicity in HEK293 cells - 24 hour (AID 1224875); conditions: CellTox Green fluorescence; series mostly up to 76.8 µM; further: nearly all actives have a fitted effect of over 45% in size
Method in brief: as §2

[7] = A CellTox Green Cytotoxicity Assay to monitor cytotoxicity in HepG2 cells - 16 hour (AID 1224876); conditions: CellTox Green fluorescence; series mostly up to 76.8 µM; further: nearly all actives have a fitted effect of over 45% in size
Method in brief: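 Fluorescent DNA-binding dye, 600 HepG2 cells/well, 5 h preincubation then compound in DMSO; same plates read at 0–40 h, 37 C.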

[8] = qHTS RealTime-Glo MT Cell Viability Assay in HepG2 cells - 32 hour (AID 1224877); conditions: RealTime-Glo luminescence; series mostly up to 76.8 µM; further: nearly all actives have a fitted effect of over 55% in size
Method in brief: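 Cells + NanoLuc/prosubstrate dispensed (600 cells/well) → 5 h at 37 C/5% CO2 → compounds in DMSO transferred → 40 h incubation at 37 C, luminescence read at 0, 8, 16, 24, 32, 40 h.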

[9] = qHTS RealTime-Glo MT Cell Viability Assay in HEK293 cells - 40 hour (AID 1224874); conditions: RealTime-Glo luminescence; max response: hits give low values; further: nearly all actives have a fitted effect of over 50% in size
Method in brief: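 Measured as luminescence from the same continuously cultured HEK293 wells at successive time points (0, 8, 16, 24, 32, 40 h) after compound addition. Reagent present from seeding; dosing at 5 h; incubation 37 C.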

[10] = qHTS RealTime-Glo MT Cell Viability Assay in HEK293 cells - 16 hour (AID 1224872); conditions: RealTime-Glo luminescence; series mostly up to 76.8 µM
Method in brief: as §1
On the % scale 0 is the no-effect control and ±100 the full control effect.

CC1=C(O)C(=O)C(C)O1 (centres undefined)
inactive: Potency [1] | Potency [2] | outcome [3] | Potency [4] | outcome [5] | Potency [6] | Potency [7] | outcome [8]

CCC(=O)c1c(O)cc(O)cc1O
inactive: Potency [1] | Potency [2] | outcome [3] | outcome [5] | max response [9] 11.1% | Potency [6] | Potency [7] | outcome [8]

CC(S)C(C)S (centres undefined)
inactive: Potency [1] | Potency [2] | outcome [3] | Potency [4] | outcome [5] | Potency [6] | Potency [7] | outcome [8]

ONc1ccccc1
inactive: Potency [1] | Potency [2] | outcome [3] | Potency [10] | outcome [5] | max response [9] -13.8% | Potency [6] | Potency [7] | outcome [8]

CC(=O)O[C@@H]1CC2CCC1(C)C2(C)C (some centres undefined)
inactive: Potency [1] | Potency [2] | outcome [3] | Potency [4] | outcome [5] | max response [9] 5.83% | Potency [6] | Potency [7] | outcome [8]

O=[N+]([O-])c1c(Cl)cc(Cl)cc1Cl
inactive: Potency [1] | Potency [2] | outcome [3] | Potency [10] | outcome [5] | max response [9] -1.77% | Potency [7] | outcome [8]

CC(=O)CCC1=C(C)CCCC1(C)C
inactive: Potency [1] | Potency [2] | outcome [3] | Potency [10] | outcome [5] | max response [9] -7.96% | Potency [6] | outcome [8]

N#Cc1cscn1
inactive: Potency [2] | outcome [3] | Potency [4] | Potency [10] | outcome [5] | max response [9] 9.48% | Potency [6] | Potency [7] | outcome [8]

N#CCC(=O)NN
inactive: Potency [1] | Potency [2] | outcome [3] | Potency [4] | outcome [5] | max response [9] 1.05% | Potency [6] | Potency [7] | outcome [8]

CN(C)CCCO[C@@H]1[C@H]2OC(C)(C)O[C@H]2O[C@@H]1C(O)CO (some centres undefined)
inactive: Potency [1] | Potency [2] | outcome [3] | Potency [4] | outcome [5] | max response [9] 0.847% | Potency [6] | Potency [7] | outcome [8]

Cc1c(Cl)cccc1Cl
inactive: Potency [1] | Potency [2] | outcome [3] | Potency [4] | outcome [5] | max response [9] -1.25% | Potency [6] | Potency [7] | outcome [8]

COC(=O)c1cccc(Cl)c1
inactive: Potency [1] | Potency [2] | outcome [3] | Potency [4] | outcome [5] | max response [9] 11% | Potency [6] | Potency [7] | outcome [8]

CC(=O)C1C(=O)C=C(C)OC1=O (centres undefined)
inactive: Potency [2] | outcome [3] | Potency [4] | Potency [10] | outcome [5] | max response [9] 1.99% | Potency [6] | Potency [7] | outcome [8]

CC(C)=CCC/C(C)=C/COC=O
inactive: Potency [1] | Potency [2] | outcome [3] | Potency [4] | outcome [5] | Potency [6] | Potency [7] | outcome [8]

Cc1ccc(C)c([N+](=O)[O-])c1
inactive: Potency [2] | outcome [3] | Potency [4] | Potency [10] | outcome [5] | max response [9] 12.1% | Potency [6] | Potency [7] | outcome [8]

CCC(C)C(=O)OCCc1ccccc1 (centres undefined)
inactive: Potency [1] | Potency [2] | outcome [3] | Potency [10] | outcome [5] | Potency [6] | Potency [7] | outcome [8]

C/C=C(\C)C(=O)OCCc1ccccc1
inactive: Potency [2] | outcome [3] | Potency [10] | outcome [5] | max response [9] -3.34% | Potency [7] | outcome [8]

CC1CC(=O)CC(C)(C)C1 (centres undefined)
inactive: Potency [2] | outcome [3] | Potency [4] | outcome [5] | max response [9] -1.21% | Potency [6] | Potency [7] | outcome [8]

C=C(C)c1cccc(C(C)(C)N=C=O)c1
inactive: Potency [2] | outcome [3] | Potency [4] | Potency [10] | outcome [5] | max response [9] 3.52% | Potency [6] | Potency [7] | outcome [8]

C=C(C)C1CC=C(C)C(=O)C1 (centres undefined)
inactive: Potency [2] | outcome [3] | Potency [4] | outcome [5] | Potency [6] | Potency [7] | outcome [8]

c1ccc2cnccc2c1
inactive: Potency [2] | outcome [3] | Potency [4] | Potency [10] | outcome [5] | max response [9] 9.26% | Potency [6] | Potency [7] | outcome [8]

CC1CCc2c(N3CCC(O)CC3)c(F)cc3c(=O)c(C(=O)O)cn1c23 (centres undefined)
inactive: Potency [2] | outcome [3] | Potency [4] | Potency [10] | outcome [5] | max response [9] -0.0801% | Potency [6] | Potency [7] | outcome [8]

CCCCCc1cccc(=O)o1
inactive: Potency [2] | outcome [3] | Potency [4] | outcome [5] | max response [9] -0.0336% | Potency [7] | outcome [8]

CCN(CC)CCN
inactive: Potency [2] | outcome [3] | Potency [4] | Potency [10] | outcome [5] | max response [9] 2.52% | Potency [6] | Potency [7] | outcome [8]

CCC(C(=O)OCCN1CCOC(c2ccccc2)C1C)c1ccccc1 (centres undefined)
inactive: Potency [2] | outcome [3] | Potency [4] | outcome [5] | Potency [6] | Potency [7] | outcome [8]
